Measured values from publication doi:10.1101/2024.03.05.583629.

biological target: pT7_6His-AlfaTag-HOXD13 (human, UniProt P35453 263-343); assay: PADIT-seq; conditions: dsDNA, one strand shown
Sequence (P35453 263-343): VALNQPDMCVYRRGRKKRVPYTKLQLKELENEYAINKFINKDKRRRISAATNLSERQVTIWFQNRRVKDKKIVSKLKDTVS

Compared with “CTCGAGGATATCAAGATCTGGCCTCGGCGTTTTAGACGGAACCTCTAGCTAGCCGACTCACTATAGGGATAATCGCCCTGAGCAAAGACC”, “CTCGAGGATATCAAGATCTGGCCTCGGCCGGATAAAAGGAACCTCTAGCTAGCCGACTCACTATAGGGATAATCGCCCTGAGCAAAGACC” is higher in binding signal: -0.509 ± 0.117 log2FC for the first, 0.58 ± 0.0859 log2FC for the second.

Going from “CTCGAGGATATCAAGATCTGGCCTCGGCCTGATAAAAGGAACCTCTAGCTAGCCGACTCACTATAGGGATAATCGCCCTGAGCAAAGACC” to “CTCGAGGATATCAAGATCTGGCCTCGGCCGCCCAAATGGAACCTCTAGCTAGCCGACTCACTATAGGGATAATCGCCCTGAGCAAAGACC”, the binding signal falls from 1.73 ± 0.0914 log2FC to -0.854 ± 0.128 log2FC.

Going from “CTCGAGGATATCAAGATCTGGCCTCGGCCATCTAAAAGGAACCTCTAGCTAGCCGACTCACTATAGGGATAATCGCCCTGAGCAAAGACC” to “CTCGAGGATATCAAGATCTGGCCTCGGCGCTGTAAAAGGAACCTCTAGCTAGCCGACTCACTATAGGGATAATCGCCCTGAGCAAAGACC”, the binding signal rises from -0.085 ± 0.105 log2FC to 2.11 ± 0.0786 log2FC.

First: CTCGAGGATATCAAGATCTGGCCTCGGCATTTTAACAGGAACCTCTAGCTAGCCGACTCACTATAGGGATAATCGCCCTGAGCAAAGACC
Second: CTCGAGGATATCAAGATCTGGCCTCGGCTGGTTAAAAGGAACCTCTAGCTAGCCGACTCACTATAGGGATAATCGCCCTGAGCAAAGACC
The binding signal of the first is higher: 2.07 ± 0.0923 log2FC for the first, 1.48 ± 0.0798 log2FC for the second.

First: CTCGAGGATATCAAGATCTGGCCTCGGCCTTTTAGTCGGAACCTCTAGCTAGCCGACTCACTATAGGGATAATCGCCCTGAGCAAAGACC
Second: CTCGAGGATATCAAGATCTGGCCTCGGCCGCCCATCAGGAACCTCTAGCTAGCCGACTCACTATAGGGATAATCGCCCTGAGCAAAGACC
The binding signal of the first is higher: -0.369 ± 0.0988 log2FC for the first, -1.02 ± 0.114 log2FC for the second.

First: CTCGAGGATATCAAGATCTGGCCTCGGCGCGGGAGCGGGAACCTCTAGCTAGCCGACTCACTATAGGGATAATCGCCCTGAGCAAAGACC
Second: CTCGAGGATATCAAGATCTGGCCTCGGCGCGGTAAAAGGAACCTCTAGCTAGCCGACTCACTATAGGGATAATCGCCCTGAGCAAAGACC
The binding signal of the first is lower: -0.635 ± 0.137 log2FC for the first, 0.513 ± 0.0756 log2FC for the second.

First: CTCGAGGATATCAAGATCTGGCCTCGGCTGAATAAAAGGAACCTCTAGCTAGCCGACTCACTATAGGGATAATCGCCCTGAGCAAAGACC
Second: CTCGAGGATATCAAGATCTGGCCTCGGCTTTTTACGTGGAACCTCTAGCTAGCCGACTCACTATAGGGATAATCGCCCTGAGCAAAGACC
The binding signal of the first is lower: 0.859 ± 0.0895 log2FC for the first, 2.42 ± 0.0834 log2FC for the second.

Compared with “CTCGAGGATATCAAGATCTGGCCTCGGCGTTTTATGAGGAACCTCTAGCTAGCCGACTCACTATAGGGATAATCGCCCTGAGCAAAGACC”, “CTCGAGGATATCAAGATCTGGCCTCGGCCGTGTAAAAGGAACCTCTAGCTAGCCGACTCACTATAGGGATAATCGCCCTGAGCAAAGACC” is lower in binding signal: 3.28 ± 0.127 log2FC for the first, 1.58 ± 0.0857 log2FC for the second.

First: CTCGAGGATATCAAGATCTGGCCTCGGCAAAATAAAAGGAACCTCTAGCTAGCCGACTCACTATAGGGATAATCGCCCTGAGCAAAGACC
Second: CTCGAGGATATCAAGATCTGGCCTCGGCGCACTAAAAGGAACCTCTAGCTAGCCGACTCACTATAGGGATAATCGCCCTGAGCAAAGACC
The binding signal of the first is higher: 1.46 ± 0.0905 log2FC for the first, 0.431 ± 0.0748 log2FC for the second.

First: CTCGAGGATATCAAGATCTGGCCTCGGCAGTATAAAAGGAACCTCTAGCTAGCCGACTCACTATAGGGATAATCGCCCTGAGCAAAGACC
Second: CTCGAGGATATCAAGATCTGGCCTCGGCTGGATAAAAGGAACCTCTAGCTAGCCGACTCACTATAGGGATAATCGCCCTGAGCAAAGACC
The binding signal of the first is higher: 1.92 ± 0.0665 log2FC for the first, -0.165 ± 0.087 log2FC for the second.

Going from “CTCGAGGATATCAAGATCTGGCCTCGGCGTTTTATACGGAACCTCTAGCTAGCCGACTCACTATAGGGATAATCGCCCTGAGCAAAGACC” to “CTCGAGGATATCAAGATCTGGCCTCGGCTTTTTATCAGGAACCTCTAGCTAGCCGACTCACTATAGGGATAATCGCCCTGAGCAAAGACC”, the binding signal falls from 2.62 ± 0.0803 log2FC to 2.36 ± 0.0842 log2FC.

Compared with “CTCGAGGATATCAAGATCTGGCCTCGGCCTTTTAAGTGGAACCTCTAGCTAGCCGACTCACTATAGGGATAATCGCCCTGAGCAAAGACC”, “CTCGAGGATATCAAGATCTGGCCTCGGCTTGATAAAAGGAACCTCTAGCTAGCCGACTCACTATAGGGATAATCGCCCTGAGCAAAGACC” is lower in binding signal: 1.38 ± 0.0835 log2FC for the first, 0.619 ± 0.0899 log2FC for the second.

Compared with “CTCGAGGATATCAAGATCTGGCCTCGGCATGATAAAAGGAACCTCTAGCTAGCCGACTCACTATAGGGATAATCGCCCTGAGCAAAGACC”, “CTCGAGGATATCAAGATCTGGCCTCGGCTATGTAAAAGGAACCTCTAGCTAGCCGACTCACTATAGGGATAATCGCCCTGAGCAAAGACC” is lower in binding signal: 1.61 ± 0.0749 log2FC for the first, 1.05 ± 0.102 log2FC for the second.

First: CTCGAGGATATCAAGATCTGGCCTCGGCTTTTTAACAGGAACCTCTAGCTAGCCGACTCACTATAGGGATAATCGCCCTGAGCAAAGACC
Second: CTCGAGGATATCAAGATCTGGCCTCGGCGGTCTAAAAGGAACCTCTAGCTAGCCGACTCACTATAGGGATAATCGCCCTGAGCAAAGACC
The binding signal of the first is higher: 2.05 ± 0.0793 log2FC for the first, -0.664 ± 0.0879 log2FC for the second.

Going from “CTCGAGGATATCAAGATCTGGCCTCGGCTACCTAAAAGGAACCTCTAGCTAGCCGACTCACTATAGGGATAATCGCCCTGAGCAAAGACC” to “CTCGAGGATATCAAGATCTGGCCTCGGCATTTTACTGGGAACCTCTAGCTAGCCGACTCACTATAGGGATAATCGCCCTGAGCAAAGACC”, the binding signal rises from -0.459 ± 0.127 log2FC to 2.8 ± 0.0813 log2FC.

Going from “CTCGAGGATATCAAGATCTGGCCTCGGCTTTTTATAGGGAACCTCTAGCTAGCCGACTCACTATAGGGATAATCGCCCTGAGCAAAGACC” to “CTCGAGGATATCAAGATCTGGCCTCGGCCCGGTAAAAGGAACCTCTAGCTAGCCGACTCACTATAGGGATAATCGCCCTGAGCAAAGACC”, the binding signal falls from 3.37 ± 0.0926 log2FC to 0.409 ± 0.0951 log2FC.

First: CTCGAGGATATCAAGATCTGGCCTCGGCGTTTTAAACGGAACCTCTAGCTAGCCGACTCACTATAGGGATAATCGCCCTGAGCAAAGACC
Second: CTCGAGGATATCAAGATCTGGCCTCGGCGTTTTAGGAGGAACCTCTAGCTAGCCGACTCACTATAGGGATAATCGCCCTGAGCAAAGACC
The binding signal of the first is lower: 0.884 ± 0.0954 log2FC for the first, 1.64 ± 0.105 log2FC for the second.

First: CTCGAGGATATCAAGATCTGGCCTCGGCCGCATCCGCGGAACCTCTAGCTAGCCGACTCACTATAGGGATAATCGCCCTGAGCAAAGACC
Second: CTCGAGGATATCAAGATCTGGCCTCGGCCTGCTAAAAGGAACCTCTAGCTAGCCGACTCACTATAGGGATAATCGCCCTGAGCAAAGACC
The binding signal of the first is lower: -0.957 ± 0.122 log2FC for the first, 0.179 ± 0.113 log2FC for the second.

“CTCGAGGATATCAAGATCTGGCCTCGGCCGCAGTCGCGGAACCTCTAGCTAGCCGACTCACTATAGGGATAATCGCCCTGAGCAAAGACC” and “CTCGAGGATATCAAGATCTGGCCTCGGCGCGGTAGCGGGAACCTCTAGCTAGCCGACTCACTATAGGGATAATCGCCCTGAGCAAAGACC” are within error of each other in binding signal: -1.09 ± 0.145 log2FC for the first, -1.07 ± 0.136 log2FC for the second.
